# Measurements reported in the supplement of paper PMC9262897, “Low-cost anti-mycobacterial drug discovery using engineered E. coli” (Nature Communications, 2022).
# Where a name gives a salt, the structure may show the parent alone. ± gives the standard deviation of the averaged measurements.
# Test system: E. coli TESEC Alr+ wild-type control
# Experiment: growth (OD600 after 10 h); higher = more growth (less inhibition)
# Settings: compound 0.1 mM; raw OD600 reference: median of DMSO wells 0.49, cell-free background 0.052
# Procedure: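 TESEC Mtb Alr E. coli (ΔaraC ΔtolC ΔentC Δalr ΔdadX, arabinose-inducible Mtb Alr) or the Alr+ wild-type control strain, grown in defined M9-fructose medium without D-alanine in 96-well plates with Prestwick library compounds at 0.1 mM and 1% DMSO. Low Alr induction is 0.1 µM arabinose and high induction is 10 mM arabinose.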
row,SMILES,growth
1,CCN(CC)Cc1cc(Nc2ccnc3cc(Cl)ccc23)ccc1O [Amodiaquin dihydrochloride dihydrate],0.527 ± 0.047
2,CCOC(=O)O[C@]1(C(=O)OCCl)CC[C@H]2[C@@H]3CCC4=CC(=O)C=C[C@]4(C)[C@H]3[C@@H](O)C[C@@]21C [Loteprednol etabonate],0.473 ± 0.12
3,CCCCNc1c(C(=O)OCC)c(C)nc2c1cnn2CC [Tracazolate hydrochloride],0.335 ± 0.024
4,CC[N+](C)(C)Cc1ccccc1Br [Bretylium tosylate],0.624 ± 0.021
5,CCC(=O)O[C@@H](O[P@](=O)(CCCCc1ccccc1)CC(=O)N1C[C@H](C2CCCCC2)C[C@H]1C(=O)O)C(C)C [Fosinopril],0.508 ± 0.076
6,C#CCN[C@@H]1CCc2ccccc21 [Rasagiline],0.547 ± 0.014
7,CC(N)CCCC(C)(C)O (stereo not given) [Heptaminol hydrochloride],0.501 ± 0.054
8,CCCCCCCCCCCCCCCC[N+](C)(C)CCN(Cc1ccc(OC)cc1)c1ncccn1 [Thonzonium bromide],0.0464 ± 0.00035
9,Cc1ccc(NC(=O)c2ccc(CN3CCN(C)CC3)cc2)cc1Nc1nccc(-c2cccnc2)n1 [Imatinib],0.455 ± 0.046
10,CC1(C)O[C@@H]2C[C@H]3[C@@H]4C[C@H](F)C5=CC(=O)C=C[C@]5(C)[C@@]4(F)[C@@H](O)C[C@]3(C)[C@]2(C(=O)CO)O1 [Fluocinolone acetonide],0.591 ± 0.015
11,CCOC(=O)O[C@]1(C(=O)COC(=O)CC)CC[C@H]2[C@@H]3CCC4=CC(=O)C=C[C@]4(C)[C@H]3[C@@H](O)C[C@@]21C [Prednicarbate],0.38 ± 0.015
12,CC(=O)Nc1c(I)c(NC(C)=O)c(I)c(C(=O)O)c1I [Diatrizoic acid dihydrate],0.537 ± 0.08
13,COc1ccc(Cl)cc1C(=O)NCCc1ccc(S(=O)(=O)NC(=O)NC2CCCCC2)cc1 [Glibenclamide],0.355 ± 0.032
14,CC(C)(Oc1ccc(Cl)cc1)C(=O)O [Clofibric acid],0.547 ± 0.1
15,O=C1[C@H]2CCCC[C@H]2C(=O)N1CCCCN1CCN(c2nsc3ccccc23)CC1 [Perospirone],0.432 ± 0.016
16,C[C@H](CS)C(=O)N1CCC[C@H]1C(=O)O [Captopril],0.475 ± 0.059
17,CCN(CCCCOC(=O)c1ccc(OC)c(OC)c1)C(C)Cc1ccc(OC)cc1 (stereo not given) [Mebeverine hydrochloride],0.435 ± 0.016
18,CCC[C@@H]1C[C@@H](C(=O)N[C@@H]([C@H]2O[C@H](SC)[C@H](O)[C@@H](O)[C@H]2O)[C@H](C)Cl)N(C)C1 [Clindamycin hydrochloride],0.0771 ± 0.0023
19,CCOC(=O)C(C)(C)Oc1ccc(Cl)cc1 [Clofibrate],0.609 ± 0.065
20,"CN(Cc1cnc2nc(N)nc(N)c2n1)c1ccc(C(=O)N[C@@H](CCC(=O)O)C(=O)O)cc1 (racemic) [Amethopterin (R,S)]",0.0999 ± 0.0032

row,SMILES,growth
1,Cc1ncc([N+](=O)[O-])n1CC(C)O (stereo not given) [Secnidazole],0.4475 ± 0.003
2,COc1ccc2c3c1O[C@H]1C[C@@H](O)C=C[C@@]31CCN(C)C2 [Galanthamine hydrobromide],0.459 ± 0.04
3,CC(C)(C)C(=O)OCOC(=O)[C@@H]1N2C(=O)[C@@H](/N=C/N3CCCCCC3)[C@H]2SC1(C)C [Pivmecillinam hydrochloride],0.509 ± 0.096
4,CC(=O)N[C@@H](CC(C)C)C(=O)O [N-Acetyl-L-leucine],0.637 ± 0.023
5,CCN(CC)CCNC(C(=O)OCCC(C)C)c1ccccc1 (stereo not given) [Camylofine chlorhydrate],0.559 ± 0.084
6,O=C(O)[C@H]1/C(=C/CO)O[C@@H]2CC(=O)N21 [Clavulanate potassium salt],0.04737 ± 0.00042
7,O=C(O)c1cccnc1Nc1cccc(C(F)(F)F)c1 [Niflumic acid],0.206 ± 0.046
8,CC(=O)OCC(=O)NCCCOc1cccc(CN2CCCCC2)c1 [Roxatidine Acetate HCl],0.673 ± 0.062
9,O=C(O)COC(=O)Cc1ccccc1Nc1c(Cl)cccc1Cl [Aceclofenac],0.424 ± 0.0057
10,CN(C(=O)CN(CCO)CC(=O)N(C)C(C)(C)Cc1ccccc1)C(C)(C)Cc1ccccc1 [Oxethazaine],0.0484 ± 0.00076
11,COc1cccc2c1C(=O)c1c(O)c3c(c(O)c1C2=O)C[C@@](O)(C(=O)CO)C[C@@H]3O[C@H]1C[C@H](N)[C@H](O)[C@H](C)O1 [Doxorubicin hydrochloride],0.05757 ± 0.00055
12,CCCN[C@H]1CCc2nc(N)sc2C1 [Pramipexole dihydrochloride],0.64 ± 0.0092
13,Cc1cc(/C=C/c2ccc3cc(N(C)C)ccc3[n+]2C)c(C)n1-c1ccccc1 [Pyrvinium pamoate],0.141 ± 0.019
14,Cc1nc(=O)c2cc(CN(C)c3ccc(C(=O)N[C@@H](CCC(=O)O)C(=O)O)s3)ccc2[nH]1 [Raltitrexed],0.606 ± 0.055
15,CN(CCCN1c2ccccc2CCc2ccccc21)CC(=O)c1ccc(Cl)cc1 [Lofepramine],0.343 ± 0.013
16,NS(=O)(=O)c1cc(Cl)c(Cl)c(S(N)(=O)=O)c1 [Dichlorphenamide],0.443 ± 0.011
17,CS(=O)(=O)c1ccc([C@@H](O)[C@@H](CO)NC(=O)C(Cl)Cl)cc1 [Thiamphenicol],0.206 ± 0.015
18,COC(=O)CCc1ccc(OCC(O)CNC(C)C)cc1 (stereo not given) [Esmolol hydrochloride],0.431 ± 0.019
19,O=C(N[C@H](CO)[C@H](O)c1ccc([N+](=O)[O-])cc1)C(Cl)Cl [Chloramphenicol],0.05047 ± 0.0005
20,CN(C)CC/C=C1\c2ccccc2CSc2ccccc21 [Dosulepin hydrochloride],0.425 ± 0.028
